In ChEMBL document CHEMBL3988442, “University of Dundee, Small-Polar-MMV Screening Library” (2021):
The campaign covered roughly 67,000 compounds. About 300 (0.45%) showed an effect of 50% or more. The sample as a whole holds a higher share of strong results than the screen did.

Molecular target: Polyketide synthase Pks13 (Mycobacterium tuberculosis (strain ATCC 25618 / H37Rv)) (UniProt I6X8D2)
Experiment: Mycobacterium tuberculosis Polyketide synthase 13 Thioesterase (PKS13)
Format: functional
Parameters: scale not given: in the data most compounds retested in dose-response had high values
Settings: 30 µM

Polyketide synthase Pks13 (Mycobacterium tuberculosis (strain ATCC 25618 / H37Rv)), sequence (I6X8D2 whole entry): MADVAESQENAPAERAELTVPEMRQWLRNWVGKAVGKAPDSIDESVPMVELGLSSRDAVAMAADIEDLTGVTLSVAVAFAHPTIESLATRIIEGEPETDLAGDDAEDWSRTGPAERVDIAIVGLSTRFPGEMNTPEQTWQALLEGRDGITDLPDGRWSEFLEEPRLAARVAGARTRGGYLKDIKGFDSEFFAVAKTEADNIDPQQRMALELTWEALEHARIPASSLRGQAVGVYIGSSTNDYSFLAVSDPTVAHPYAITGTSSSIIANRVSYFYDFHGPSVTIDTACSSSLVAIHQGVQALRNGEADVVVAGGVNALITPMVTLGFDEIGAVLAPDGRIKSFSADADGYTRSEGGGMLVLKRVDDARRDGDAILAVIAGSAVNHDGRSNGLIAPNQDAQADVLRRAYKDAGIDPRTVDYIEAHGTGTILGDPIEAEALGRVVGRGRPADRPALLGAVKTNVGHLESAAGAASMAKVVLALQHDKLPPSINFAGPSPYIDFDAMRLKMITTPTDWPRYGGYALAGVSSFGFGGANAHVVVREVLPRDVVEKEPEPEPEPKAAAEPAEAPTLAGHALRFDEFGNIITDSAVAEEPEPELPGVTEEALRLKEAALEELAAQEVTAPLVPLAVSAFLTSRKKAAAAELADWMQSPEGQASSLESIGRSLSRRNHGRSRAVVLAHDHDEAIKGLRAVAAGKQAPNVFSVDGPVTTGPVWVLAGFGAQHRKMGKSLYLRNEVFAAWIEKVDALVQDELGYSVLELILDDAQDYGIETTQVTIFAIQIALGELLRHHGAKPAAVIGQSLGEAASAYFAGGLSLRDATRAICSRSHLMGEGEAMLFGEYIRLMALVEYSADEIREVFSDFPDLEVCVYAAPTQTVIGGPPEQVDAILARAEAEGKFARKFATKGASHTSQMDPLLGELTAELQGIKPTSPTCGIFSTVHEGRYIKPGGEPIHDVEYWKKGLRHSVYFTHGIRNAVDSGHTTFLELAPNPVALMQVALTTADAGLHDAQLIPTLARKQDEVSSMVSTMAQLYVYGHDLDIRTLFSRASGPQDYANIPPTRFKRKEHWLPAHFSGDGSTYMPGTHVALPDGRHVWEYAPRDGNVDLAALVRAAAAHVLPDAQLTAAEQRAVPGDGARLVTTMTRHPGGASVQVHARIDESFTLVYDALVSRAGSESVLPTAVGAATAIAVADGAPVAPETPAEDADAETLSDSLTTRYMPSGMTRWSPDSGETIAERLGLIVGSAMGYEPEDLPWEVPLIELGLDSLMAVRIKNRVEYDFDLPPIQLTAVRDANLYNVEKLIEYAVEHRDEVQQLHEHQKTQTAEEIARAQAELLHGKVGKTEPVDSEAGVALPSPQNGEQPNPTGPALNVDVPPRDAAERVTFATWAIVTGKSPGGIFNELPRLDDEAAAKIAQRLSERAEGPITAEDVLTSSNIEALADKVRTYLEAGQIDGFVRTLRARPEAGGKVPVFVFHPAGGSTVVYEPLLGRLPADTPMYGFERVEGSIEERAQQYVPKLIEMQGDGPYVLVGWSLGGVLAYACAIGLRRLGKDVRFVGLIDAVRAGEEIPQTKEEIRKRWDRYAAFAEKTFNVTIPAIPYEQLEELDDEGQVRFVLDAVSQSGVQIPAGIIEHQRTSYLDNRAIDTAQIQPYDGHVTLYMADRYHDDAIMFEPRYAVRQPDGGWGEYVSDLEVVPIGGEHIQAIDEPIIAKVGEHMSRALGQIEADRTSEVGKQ

In order of falling Percent Effect:
1. c1csc(-c2noc(CCCN3CCCC3Cn3cncn3)n2)c1 (configuration not stated)  111%
2. CCc1nc2n(n1)CC(NCc1ncc(-c3ccccc3)o1)CC2 (configuration not stated)  108%
3. CC(Nc1cnn(C)c(=O)c1Cl)c1ccc(F)c(F)c1 (configuration not stated)  78.5%
4. CC1=N[C@@]2(CC[C@@H]3CN(S(C)(=O)=O)C[C@@H]32)C(=O)N1CC(C)C  75.9%
5. CN(C[C@@H]1CCC[C@@H]2CN(c3ncccn3)C[C@@H]21)C1CC1  75.8%
6. Cc1noc(CNc2ccc(CC(=O)N3CCSCC3)cc2)n1  70.3%
7. CS(=O)(=O)c1ccc(-c2cc(C3CC3)c(C#N)c(N)n2)cc1  62.7%
8. Cn1cc(-c2ccnc(NCC3CCN(Cc4ccccc4)C3)n2)cn1 (configuration not stated)  60.9%
9. CCC(CNC(=O)COC)Oc1cccc(F)c1 (configuration not stated)  60.4%
10. NC(=O)CSc1nccc(-c2ccc3c(c2)OCO3)n1  59.5%
11. c1ccc2oc(CCCN3CCCCC3Cn3cncn3)nc2c1 (configuration not stated)  58.4%
12. O=C(O)CSc1nccc(-c2ccc3c(c2)OCO3)n1  51.8%
13. CCN(CC)C(=O)c1nnc2ccc(N3CCOCC3)cc2n1  51.7%
14. O=C(NCc1ccccc1)c1nnc2ccc(N3CCOCC3)cc2n1  50.8%
15. CCNC(=O)c1nnc2ccc(N3CCOCC3)cc2n1  48.2%
16. N#Cc1c(C2CC2)cc(-c2ccc(O)cc2)nc1N  44.4%
17. O=S(=O)(c1ccccc1)N1C[C@@H]2COC[C@]2(CN2CCOCC2)C1  27.2%
18. O=C(CSc1nccc(-c2ccc3c(c2)OCO3)n1)N1CCOCC1  26.7%
19. CNC(=O)[C@H]1C[C@@H]2CN(C(=O)c3cncc(C)c3)C[C@@H]2N1C  19.6%
20. c1cncc(OC[C@@]23CCO[C@@H]2CCN(Cc2cccs2)C3)c1  12.4%
21. O=C(c1ccccc1F)N1CC[C@@H]2CN(c3ncccn3)CCO[C@@H]2C1  12%
22. CN(C)C(=O)c1nnc2ccc(N3CCOCC3)cc2n1  11.7%
23. Cc1cccc(CN2C[C@@H]3COC[C@]3(COc3cccnc3)C2)n1  8.46%
24. CCc1nnc(CNc2ccc(CC(=O)N3CCSCC3)cc2)o1  5.6%
25. Cc1cccc(CN2CC[C@H]3[C@H]2CCN3C(=O)c2cnn(C)c2)n1  3.27%
26. COc1ccc(C(C)Nc2cnn(C)c(=O)c2Cl)cc1OC (configuration not stated)  2.82%
27. COc1ccc(OC)c(C(=O)N2C[C@H]3CC[C@@H]2CN(C)C3)c1  2.2%
28. CNCc1nc(-c2ccc3c(c2)OCO3)c[nH]1  0.694%
29. Fc1cccc(CN2C[C@@H]3COC[C@]3(COCc3ccncc3)C2)c1  0.554%
30. c1ccc2oc(CN3CCCCC3Cn3cncn3)nc2c1 (configuration not stated)  -0.333%
31. CN(C)C(=O)COC[C@@H]1CC[C@H]2[C@H](CCN2c2ncccn2)O1  -0.596%
32. CN(C)c1ccc(C(=O)NCc2ccc(N3CCOCC3)cc2)cn1  -1.83%
33. O=C1[C@H]2CN(c3ncccn3)C[C@H]2CN1Cc1ccncc1  -2.04%
34. CCC(=O)NCC(CC)Oc1cccc(F)c1 (configuration not stated)  -2.34%
35. CCN(CCC(F)(F)F)C(=O)Nc1cccc(N2CCOCC2)c1  -2.57%
36. c1csc(-c2noc(CCCN3CCCC3Cn3cccn3)n2)c1 (configuration not stated)  -2.79%
37. CN(C)c1nccc(N2CCO[C@H]3CN(Cc4ccco4)C[C@H]32)n1  -3.24%
38. CO[C@@H]1CC[C@H]2[C@H]1OCCN2CC1CC1  -4.52%
39. O=C([C@H]1COC[C@H]2CN(C3CCOCC3)C[C@H]21)N1CCCCO1  -4.79%
40. Cc1nccn1CC1CCCN1CCCc1nc(-c2cccs2)no1 (configuration not stated)  -4.96%
41. CC(=O)N1[C@@H](C(=O)NCC2CC2)C[C@@H]2CN(Cc3ccco3)C[C@@H]21  -5.84%
42. COc1cc(N2C[C@H]3CCC[C@@H](CN(C)C4CC4)[C@H]3C2)ncn1  -5.89%
43. O=C(c1ccnnc1)N1C[C@H](Oc2cccnc2)[C@H]2OCCC[C@H]21  -7.04%
44. O=C(CC1CCCC1)N1C[C@H](Oc2cccnc2)[C@H]2OCCC[C@H]21  -7.32%
45. CCS(=O)(=O)N1C[C@H]2CN(Cc3ccc(OC)cc3)C(=O)[C@H]2C1  -7.48%
46. CCC(CNC(=O)CNC(C)=O)Oc1cccc(F)c1 (configuration not stated)  -7.54%
47. CN1CCO[C@H]2CN(S(=O)(=O)c3ccc(C#N)cc3)C[C@H]21  -7.61%
48. O=C(CCc1ccccc1)N1C[C@@H]2CN(Cc3ccoc3)CCO[C@@H]2C1  -7.96%
49. CC(Nc1cnn(C)c(=O)c1Cl)c1ccc(F)cc1 (configuration not stated)  -8.28%
50. O=C(CSc1ccccn1)N1C[C@H]2CC[C@@H]1CN(Cc1cscn1)C2  -9.36%
51. CCS(=O)(=O)N1C[C@H]2CC[C@@]3(N=C(C)N(CC(C)C)C3=O)[C@H]2C1  -10.2%
52. NC(=O)CCC(=O)N1CCc2[nH]nc(-c3ccc4c(c3)OCO4)c2C1  -10.3%
53. c1ccc2oc(CCCN3CCCC3Cn3cncn3)nc2c1 (configuration not stated)  -10.8%
54. Cc1nc(CO[C@H]2CN(C(=O)c3ccc[nH]3)[C@@H]3COC[C@H]23)cs1  -11.9%
55. CCc1noc(CNc2ccc(CC(=O)N3CCSCC3)cc2)n1  -12.3%
56. Cn1cc(-c2ccnc(NCC3CC3)n2)cn1  -14.8%
57. CC(C)c1nc2n(n1)CC(NCc1ncc(-c3ccccc3)o1)CC2 (configuration not stated)  -14.9%
58. CCc1nc2n(n1)CC(NCc1cnc(-c3ccccc3)nc1)CC2 (configuration not stated)  -15%
59. CCOc1ccc(-c2ccc3c(c2)OCO3)cc1C(N)=O  -15.1%
60. CN(C)C(=O)CN1C[C@@H]2CC[C@H](C1)N(C(=O)Cc1ccccc1Cl)C2  -15.3%
61. c1cc(CN2C[C@@H]3OCCN(CC4CCCO4)[C@@H]3C2)cs1 (some centres not stated)  -16.8%
62. CN(C)CCNC(=O)[C@H]1C[C@H]2CN(c3ncccn3)C[C@H]2N1C  -18.5%
63. COCC(=O)N1C[C@H]2CNC[C@@]2(C(=O)NCc2cccc3[nH]ccc23)C1  -18.7%
64. CCN1C[C@H]2CCN(C(=O)C3CCCO3)CC[C@H]2S1(=O)=O (some centres not stated)  -20.2%
65. Cn1cc(CN2C[C@@H]3OCCN(CC4CCCC4)[C@@H]3C2)cn1  -22.6%
66. O=C(CC(F)(F)F)N1C[C@H]2CN(CC3CC3)C(=O)[C@H]2C1  -30.7%
67. COCCCN1CCC(CNc2nccc(-c3cnn(C)c3)n2)C1 (configuration not stated)  -31.5%
68. Cn1nc(-c2ccccc2)cc1[C@H]1CN2CC[C@H]1C[C@@H]2CNS(C)(=O)=O  -32.5%
69. CN1C(=O)[C@H]2CC[C@@H]1CN(C(=O)c1sccc1S(N)(=O)=O)C2  -33.4%
70. COCCN(C)C[C@@H]1CCC[C@@H]2CN(c3ncccn3)C[C@@H]21  -50.6%
71. CC1=N[C@@]2(CC[C@@H]3CN(S(=O)(=O)C4CC4)C[C@@H]32)C(=O)N1CC(C)C  -51.1%
72. COc1ccc(-c2cc(C3CC3)c(C#N)c(N)n2)cc1F  -126%
